From paper PMC5540273 (PLoS ONE, 2017)

Tested on: PAK7
Conditions: concentration: 1 μM,replicates: in singlicate; n = 1
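Note: KINOMEscan kinase panel screen.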

Structure (SMILES)	%Inh [%]
O=C(NCCNc1ccnc(NCc2ccc(F)cc2)n1)c1cc2ccccc2s1 [GSK1379944]	0
Cl.Cl.NC[C@H](CC1CCCCC1)NC(=O)c1cc(Br)c(-c2ccnc3[nH]ccc23)s1 [GSK1581427]	42
Cc1ccc2c(-c3ccncc3)c(-c3ccc(F)cc3)nn2c1.Cl [GW461484]	4
CC(C)N1C(=O)Cc2cc(Nc3ncc(C(F)(F)F)c(NCc4cccc(S(C)(=O)=O)c4)n3)ccc21	25
CN(C)CC(O)COc1ccc(Nc2nccc(-c3cnn4nc(N5CCOCC5)ccc34)n2)cc1 (stereo not shown) [GW767488]	9
COc1ccc(C[C@@H](CN)NC(=O)c2cc(Br)c(-c3ccnc4[nH]ccc34)s2)cc1.Cl.Cl [GSK1389063]	98.7
C[C@@H](Oc1cc(-c2cnn(C3CCNCC3)c2)cnc1N)c1c(Cl)ccc(F)c1Cl	0
CCN(CC)CCCCNc1ncc2cc(-c3c(Cl)cccc3Cl)c(NC(=O)NC(C)(C)C)nc2n1	16
C[C@H]1Oc2cc(cnc2N)-c2c(nn(C)c2C#N)CN(C)C(=O)c2ccc(F)cc21	11
Cl.Cl.NC[C@H](Cc1ccc(C(F)(F)F)cc1)NC(=O)c1cc(Br)c(-c2ccnc3[nH]ccc23)s1 [GSK1487252]	33
C[C@@H]1CCN(C(=O)CC#N)C[C@@H]1N(C)c1ncnc2[nH]ccc12	0
Cc1n[nH]c2ccc(-c3cc(OC[C@@H](N)Cc4ccccc4)cnc3-c3ccoc3)cc12.O=C(O)C(F)(F)F.O=C(O)C(F)(F)F [GSK507358]	56
CN(C)CCOc1ccc(-c2cc(-c3c[nH]nc3-c3ccccn3)ccn2)cc1 [GW835314]	4
CCn1c(-c2nonc2N)nc2c(C#CC(C)(C)O)nc(OCCN)cc21.Cl.Cl [GSK902056]	93.4
Nc1nc(Nc2ccccc2)cc(-c2ccc3c(N)n[nH]c3c2)n1 [GSK2225749]	0
Cc1ccc(-n2nc(C(C)(C)C)cc2NC(=O)Nc2ccc(OCCN3CCOCC3)c3ccccc23)cc1 [GW839464]	0
Cc1cc(C(=O)Nc2ccc(Oc3ccc4nc(NC(=O)C5CC5)cn4n3)cc2)nn1-c1ccccc1	0
O=C(NCCCN1CCOC1=O)c1cnc(NCc2cc(Cl)ccc2Cl)nc1NC1CCCC1	2
CC(C)Nc1cc(-c2ccc3c(N)n[nH]c3c2)nc(N)n1 [GSK2221681]	0
CNC(=O)c1ccccc1Sc1ccc2c(/C=C/c3ccccn3)n[nH]c2c1	40
NC(=O)c1cc(-c2ccccc2)cc2c(C3CCNCC3)c[nH]c12 [GSK301362]	4
Cl.Cl.Nc1nc(-c2ccc3c(N)n[nH]c3c2)cc(N2CCCC(NC(=O)c3ccccc3)C2)n1 (stereo not shown) [GSK2286775]	0
Cl.Oc1cc(-c2nc(-c3ccccc3)[nH]c2-c2ccncc2)ccc1Cl [SB-386023]	1
Cc1cc2cn[nH]c2cc1-c1cccc2c(N)c(C(N)=O)nnc12	0
Cc1occc1-c1nc(N)c(OC[C@@H](N)Cc2c[nH]c3ccccc23)cc1-c1cc2c(C)n[nH]c2cn1 [GSK1660450]	9
C=CC(=O)Nc1cc2c(Nc3ccc(F)c(Cl)c3)ncnc2cc1OCCCN1CCOCC1 [GW781483]	0

Tested on: T1, PCTK1
T1 construct: gene CDK16
Conditions: concentration: 1 μM,replicates: in singlicate; n = 1

Structure (SMILES)	%Inh [%]
O=C(NCCNc1ccnc(NCc2ccc(F)cc2)n1)c1cc2ccccc2s1 [GSK1379944]	8
Cl.Cl.NC[C@H](CC1CCCCC1)NC(=O)c1cc(Br)c(-c2ccnc3[nH]ccc23)s1 [GSK1581427]	3
Cc1ccc2c(-c3ccncc3)c(-c3ccc(F)cc3)nn2c1.Cl [GW461484]	0
CC(C)N1C(=O)Cc2cc(Nc3ncc(C(F)(F)F)c(NCc4cccc(S(C)(=O)=O)c4)n3)ccc21	0
CN(C)CC(O)COc1ccc(Nc2nccc(-c3cnn4nc(N5CCOCC5)ccc34)n2)cc1 (stereo not shown) [GW767488]	97.6
COc1ccc(C[C@@H](CN)NC(=O)c2cc(Br)c(-c3ccnc4[nH]ccc34)s2)cc1.Cl.Cl [GSK1389063]	16
C[C@@H](Oc1cc(-c2cnn(C3CCNCC3)c2)cnc1N)c1c(Cl)ccc(F)c1Cl	25
CCN(CC)CCCCNc1ncc2cc(-c3c(Cl)cccc3Cl)c(NC(=O)NC(C)(C)C)nc2n1	0
C[C@H]1Oc2cc(cnc2N)-c2c(nn(C)c2C#N)CN(C)C(=O)c2ccc(F)cc21	0
CCN(CC)CCOc1ccc(Nc2ncc3cc(-c4c(Cl)cccc4Cl)c(=O)n(C)c3n2)cc1 [SB-601273]	0
Cl.Cl.NC[C@H](Cc1ccc(C(F)(F)F)cc1)NC(=O)c1cc(Br)c(-c2ccnc3[nH]ccc23)s1 [GSK1487252]	0
C[C@@H]1CCN(C(=O)CC#N)C[C@@H]1N(C)c1ncnc2[nH]ccc12	0
Cc1n[nH]c2ccc(-c3cc(OC[C@@H](N)Cc4ccccc4)cnc3-c3ccoc3)cc12.O=C(O)C(F)(F)F.O=C(O)C(F)(F)F [GSK507358]	4
CN(C)CCOc1ccc(-c2cc(-c3c[nH]nc3-c3ccccn3)ccn2)cc1 [GW835314]	3
CCn1c(-c2nonc2N)nc2c(C#CC(C)(C)O)nc(OCCN)cc21.Cl.Cl [GSK902056]	2
Nc1nc(Nc2ccccc2)cc(-c2ccc3c(N)n[nH]c3c2)n1 [GSK2225749]	0
Cc1ccc(-n2nc(C(C)(C)C)cc2NC(=O)Nc2ccc(OCCN3CCOCC3)c3ccccc23)cc1 [GW839464]	0
Cc1cc(C(=O)Nc2ccc(Oc3ccc4nc(NC(=O)C5CC5)cn4n3)cc2)nn1-c1ccccc1	0
O=C(NCCCN1CCOC1=O)c1cnc(NCc2cc(Cl)ccc2Cl)nc1NC1CCCC1	0
CC(C)Nc1cc(-c2ccc3c(N)n[nH]c3c2)nc(N)n1 [GSK2221681]	0
NC(=O)c1cc(-c2ccccc2)cc2c(C3CCNCC3)c[nH]c12 [GSK301362]	9
Cl.Cl.Nc1nc(-c2ccc3c(N)n[nH]c3c2)cc(N2CCCC(NC(=O)c3ccccc3)C2)n1 (stereo not shown) [GSK2286775]	5
Cl.Oc1cc(-c2nc(-c3ccccc3)[nH]c2-c2ccncc2)ccc1Cl [SB-386023]	0
Cc1cc2cn[nH]c2cc1-c1cccc2c(N)c(C(N)=O)nnc12	26
Cc1occc1-c1nc(N)c(OC[C@@H](N)Cc2c[nH]c3ccccc23)cc1-c1cc2c(C)n[nH]c2cn1 [GSK1660450]	10
C=CC(=O)Nc1cc2c(Nc3ccc(F)c(Cl)c3)ncnc2cc1OCCCN1CCOCC1 [GW781483]	1
